Screens from PubChem BioAssay.
This is a sample that favours compounds with a hit; in the whole collection about 1.2% have one here.
TrxR1 substrate: qHTS Assay for Substrates of Mammalian Selenoprotein Thioredoxin Reductase 1 (TrxR1): qHTS; Thioredoxin reductase 1, cytoplasmic (Rattus norvegicus), O89049; purified TrxR1 substrate turnover, NADPH consumption readout; Potency, µM (doses to about 114 µM), for inactives: at the highest dose activity change, negative = substrate turnover; 390,000 tested, 0.01% active; also: potency is read from the fitted curve at half-maximal effect; nearly all actives have a fitted effect of over 50% in size
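Rat TrxR1, dispensed at 90 nM, was prereduced with 400 uM NADPH (final) for 5 min at ~22 deg C, then incubated with compound 15 min before 400 uM selenite. A first-read NADPH fluorescence drop versus no-compound background flagged substrates.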
PI4K2A block: qHTS for small molecular inhibitors of PI4K2A. Phosphatidylinositol 4-kinase type 2-alpha (Homo sapiens), Q9BTU6. purified PI4K2A, ADP-Glo luminescence, 1 h; active compounds read low. AID 1346378, 2018. 420,000 tested, 0.13% active. activity change, negative = inhibition, % at 76.9 µM; in the data active = activity change below about -50%; inconclusive = mostly about -30% to -49%;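 also: -100% = wells without enzyme as full effect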
Target sequence (Q9BTU6 whole entry, looked up): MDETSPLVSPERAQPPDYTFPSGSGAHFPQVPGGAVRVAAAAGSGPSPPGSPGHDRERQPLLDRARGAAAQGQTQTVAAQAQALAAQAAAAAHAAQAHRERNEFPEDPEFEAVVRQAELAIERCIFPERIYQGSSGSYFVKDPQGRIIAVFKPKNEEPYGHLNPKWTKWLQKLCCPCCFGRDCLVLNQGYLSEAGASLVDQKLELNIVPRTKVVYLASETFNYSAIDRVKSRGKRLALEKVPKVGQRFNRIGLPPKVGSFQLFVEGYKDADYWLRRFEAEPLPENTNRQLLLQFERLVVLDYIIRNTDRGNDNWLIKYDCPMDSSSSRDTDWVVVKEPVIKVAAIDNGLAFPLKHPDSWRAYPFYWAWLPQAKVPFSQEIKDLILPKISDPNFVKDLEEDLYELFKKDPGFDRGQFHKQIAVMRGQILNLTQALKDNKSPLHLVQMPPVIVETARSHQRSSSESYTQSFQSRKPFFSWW
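PI4K2A activity was measured by ADP-Glo luminescence: enzyme (4 ug/mL stock) and phosphatidylinositol (1.2 mM stock) in Tris pH 7.5/MgCl2/EGTA/Triton X-100 buffer were reacted with ATP (300 microM stock) for one hour at ambient temperature.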
TrxR1 inh: qHTS Assay for Inhibitors of Mammalian Selenoprotein Thioredoxin Reductase 1 (TrxR1): qHTS; Thioredoxin reductase 1, cytoplasmic (Rattus norvegicus), O89049; recombinant rTrxR1, NADPH fluorescence consumption, selenite substrate; Potency, µM (doses to about 114 µM), without a hit: at the top dose activity change, negative = inhibition, most hits filed as inhibitors; 390,000 tested, 1% active; AID 588453, 2011; also: potency is read from the fitted curve at half-maximal effect; nearly all actives have a fitted effect of over 65% in size
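Rat TrxR1 (90 nM in the dispensed reagent) was pre-reduced with 400 uM NADPH for 5 min at room temperature, then incubated with compound for 15 min. After 400 uM selenite was added, NADPH fluorescence (Ex 340/Em 450 nm) was followed for 8 min.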
PKM2 act: qHTS Assay for Activators of Human Muscle isoform 2 Pyruvate Kinase. Potency, µM (titrated, usually from 57.5 µM), inactives show top-dose activation, actives largely listed as activators. Pyruvate kinase PKM (Homo sapiens), P14618. 260,000 tested, 0.34% active. purified PKM2, Kinase-Glo ATP luminescence, activation; response scale: 0% is enzyme alone, no compound; also: potency is read from the fitted curve at half-maximal effect; nearly all actives have a fitted effect of over 55% in size
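Kinase-Glo luminescence reports ATP generated from ADP (0.1 mM) and PEP (0.5 mM) by purified hPK-M2 after 1 h at room temperature, pH 7.2 imidazole buffer; intermediate enzyme activity allows detecting inhibitors and activators.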
GALK inhibitor: qHTS Assay for Inhibitors of Human Galactokinase (GALK); 270,000 tested, 0.007% active; Potency, µM (series often up to 57.5 µM), inactives show top-dose activity change, negative = inhibition, usual class: inhibitors; Purified GALK, Kinase-Glo residual ATP luminescence; P51570; AID 1868, 2009; also: potency is read from the fitted curve at half-maximal effect
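Quantitative HTS: GALK 5 nM, ATP 35 uM, galactose 100 uM, 1 h room temperature, then luciferase-based ATP detection.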
An asterisk follows results filed as active; ? = inconclusive; . = not tested or not shown; ! = not confirmed by another sample; [ ] = another dose, or the depositor's remark. Unless noted, calls follow the shape of the dose curve; as a rule, active = well fitted curve in the direction sought with a large enough effect; inconclusive = small, poorly fitted or top-dose-only effect, or another doubt; inactive = no such curve, though single readings can be large; an effect the other way counts as inactive or inconclusive. Unless noted, % is scaled to controls: 0 for no effect and ±100 for the full control effect.

SMILES | TrxR1 substrate | PI4K2A block | TrxR1 inh | PKM2 act | GALK inhibitor
COc1ccccc1-c1nc2c(c(SCC(=O)Nc3ccccc3F)n1)Cc1c(CO)cnc(C)c1O2 | -10% | -5 | -6% | . | .
COc1ccc(Cl)cc1C(Nc1cccnc1)c1ccc2cccnc2c1O (stereo unspecified) | 3%[57.1 µM] | -3 | 4µM* | 19% | -1%
Cc1cc2c(cc1C)N(C(=O)CCl)CC(=O)N2 | . | 4 | . | . | .
CC(=O)Nc1ccc(NC(=O)C2CCC(N3C(=O)C4C5C=CC(C6CC56)C4C3=O)CC2)cc1 (stereo unspecified) | 2% | 0 | 25µM* | 0% | 1%
Cc1ccc(NC(=O)CN2C(=O)N/C(=C/c3ccc(C)o3)C2=O)cc1 | -7% | -17 | ? | 26% | .
Cc1cccc(C)c1NC(=O)[C@@H]1CC(=O)O[C@@H]1c1ccccc1 | . | -5 | . | . | .
N#Cc1ccc(C(=O)CN2CCN(c3ccccc3)CC2)cc1 | 6% | 1 | 50µM* | . | -1%
O=C1CCC[C@H]2Cc3nc4cc5c(cc4cc3C[C@]23CCCN13)OCO5 | . | -6 | . | . | .
CCOC(=O)N1C=CC=C[C@@H]2[C@@H](N3C(=O)c4ccccc4C3=O)C(=O)N21 | 7% | -1 | 16µM* | -2% | 3%
COC(=O)C(CC(=O)c1ccc(Br)cc1)n1cccn1 (stereo unspecified) | 10% | 10 | 8.9µM* | -1%[11.5 µM] | -2%
CCOC(=O)N1CCN(C(=O)C[C@H]2C[C@@]3(C(=O)OC)C(=C[C@H](C(C)C)O[C@@H]3C3CC3)N(CCc3ccc(OC)c(OC)c3)C2=O)CC1 | . | -1 | . | . | .
O=Cc1cccc(OC(=O)/C=C/c2ccco2)c1 | -3% | -12 | 32µM* | 7% | -3%
Cc1ccc(OCc2nnc(SCC(=O)Nc3ccc(S(N)(=O)=O)cc3)n2-c2ccc(Cl)cc2)cc1 | . | 0 | . | . | .
CCCC(=O)N(Cc1cc(=O)[nH]c2ccccc12)c1cccc(C)c1 | 9%[57.1 µM] | 4 | 13%[57.1 µM] | . | .
CCOC(=O)c1cc2sc(C)cc2n1CCCN1C(=O)c2ccccc2C1=O | -3% | 8 | 4% | 0% | -4%
C/C(=C\c1ccc(C)o1)C(=O)c1c(C)cc(C)[nH]c1=O | -9% | 7 | 50µM* | 10µM* | -1%
CCCCc1nn2c(=O)cc(COC(=O)c3ccccc3C)nc2s1 | -2%[57.1 µM] | 2 | 3%[57.1 µM] | . | .
O=C(CN1C(=O)C(=O)N(Cc2ccco2)C1=O)c1c[nH]c2ccccc12 | 0% | -21 | 14µM* | -4% | .
N#CCCCN1C(=O)C(O)(CC(=O)c2ccc3c(c2)OCCO3)c2ccccc21 (stereo unspecified) | -7% | -4 | -3% | 7% | 1%
CCc1cccc(NC(=O)c2cnc(SC)nc2-c2ccccc2)c1 | -2% | -14 | 10% | . | .
C=CC[C@@H](CC(=O)N[C@@H](CO)Cc1ccccc1)C(=O)NC[C@H](OC(=O)[C@@H](CC=C)Cc1ccc(F)cc1)c1ccccc1 | -1% | 0 | 5% | . | .
COc1ccccc1-c1nc(S(=O)(=O)c2ccccc2)c(N2CCCCC2)o1 | 7% | 2 | 0.89µM* | . | -2%
O=S(=O)(Nc1ccc(NS(=O)(=O)c2ccccc2)c2ccccc12)c1ccccc1 | . | 5 | . | . | .
Cc1ccsc1C(=O)Nc1ccc(C(=O)O)cc1 | -11% | -74* | -11% | -50% | 7%
COc1ccc(OC)c(-c2cc(C(=O)Nc3c(C)nn(Cc4ccccc4)c3C)no2)c1 | 39%[57.1 µM] | -54* | 57%[57.1 µM] | 2% | 4%
SMILES | TrxR1 substrate | PI4K2A block | TrxR1 inh | PKM2 act | GALK inhibitor
CSc1ccccc1NC(=S)Nc1ccc(S(N)(=O)=O)cc1 | 4%[57.1 µM] | 6 | -21%[57.1 µM] | 1% | -1%
CCOc1ccc(S(=O)(=O)N2CCc3cc(OC)c(OC)cc3C2)cc1 | -5% | 1 | 6% | 16µM* | .
Cc1cc2cc(CNC(=O)c3ccc(Br)o3)ccc2n1C | 10%[57.1 µM] | -14 | 8.9µM* | 11% | 2%
CCC(=O)Nc1sc2c(c1C(=O)Nc1ccc(Br)cc1)CCCCC2 | 2% | -6 | 56µM* | . | .
Cc1c(Br)cc(C(=O)NCc2ccco2)c(C)c1C | 6%[57.1 µM] | -3 | -48% | ? | -4%
Cc1ccc(-n2c(SCC(=O)NCc3ccco3)nnc2-c2cccnc2)c(C)c1 | -2% | -10 | 56µM* | 0% | -2%
CCCCS(=O)(=O)c1oc(-c2cccs2)nc1S(=O)(=O)c1ccc(F)cc1 | 12% | 51 | 0.71µM* | . | .
Cc1ccccc1CS(=O)(=O)c1nnc([C@H](Cc2ccccc2)NC(=O)OC(C)(C)C)o1 | 0% | 74 | 0.63µM* | 25% | 1%
O=c1cc(Br)c(O)c(Br)cc1Br | -3% | -10 | 3.2µM* | . | .
Cc1ccc(N2C(=O)[C@@H]3C(c4cccnc4)=NO[C@@H]3C2=O)cc1 | 4% | -2 | 45µM* | 3% | -2%
COc1cccc(/C=C2\Oc3ccc(O)cc3C2=O)c1O | -11% | -61* | -13% | . | 8%
O=C(Nc1ncc2c(n1)CC(c1ccco1)CC2=O)c1ccco1 (stereo unspecified) | 4% | 6 | 8% | 28µM* | 0%
CCCCn1c(SCC(=O)c2ccc3c(c2)OCCO3)nnc1-c1ccco1 | -4% | -5 | 7.1µM* | 5% | 1%
Cc1cccc(-n2nnnc2S(C)(=O)=O)c1 | -6%[57.1 µM] | 40 | 1.8µM* | . | .
O=C(/C=C/c1ccccc1)NNC(=O)c1cccc(Cl)c1 | 8% | 1 | 24% | -1% | -1%
COC(=O)N1C(/C=C/c2ccc3c(c2)OCO3)=Cc2ccccc2C1CC(C)=O (stereo unspecified) | . | . | . | -4%[11.5 µM] | .
CCOc1ccccc1NC(=O)NNC(=O)CCn1nc(C)c([N+](=O)[O-])c1C | . | 4 | . | . | .
Cc1cc(O)c(C(c2ccccc2)N2CCN(c3ccc(F)cc3)CC2)c(=O)n1Cc1ccco1 (stereo unspecified) | -2%[57.1 µM] | -1 | 10µM* | . | .
COc1ccc(NC(=O)/C(Cl)=C(/Cl)S(=O)(=O)Cc2ccccc2)cn1 | 11%[57.1 µM] | -5 | 7.1µM* | 1% | -3%
O=C(Nc1nc2c(s1)CCCC2)Oc1ccccc1 | 9%[57.1 µM] | 12 | 12%[57.1 µM] | -21% | -2%
CCOc1ccc(CC(=O)C2C(=O)CC(C)(C)CC2=O)cc1OCC | -5% | -4 | 35µM* | -9% | -2%
